# Compounds with a hit are over-represented: about 2.9% of the library has one in this group of screens.
# FadD28 FP inh: inhibitors of Mycobacterium tuberculosis FadD28 bisubstrate binding | hit rate 0.22% among 360,000 | FadD28 bisubstrate probe binding, fluorescence polarization | inhibition, % at 12.5 µM; in the data active means inhibition above about 8.5%, passing the limit was not always enough
# Mtb hypoxia inh: inhibitors of hypoxia-regulated fluorescent reporter in Mycobacterium tuberculosis; hit rate 0.1% among 300,000; fluorescence inhibition, % (test concentration not listed); M. tuberculosis hypoxia-regulated fluorescent reporter, fluorescence; AID 1159583; in the data active means fluorescence inhibition mostly above about 23%, no sharp cut-off; inactive means mostly below about 17%
# FBA Mtb inh: Mtb fructose-bisphosphate aldolase inhibition; AID 588726; hit rate 2.3% among 360,000; inhibition, % at 1 µM; P9WQA3; purified M. tuberculosis FBA, fluorescence read-out;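 further: 0% = vehicle and 100% = reference inhibitor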
# Target sequence (P9WQA3 whole entry, looked up): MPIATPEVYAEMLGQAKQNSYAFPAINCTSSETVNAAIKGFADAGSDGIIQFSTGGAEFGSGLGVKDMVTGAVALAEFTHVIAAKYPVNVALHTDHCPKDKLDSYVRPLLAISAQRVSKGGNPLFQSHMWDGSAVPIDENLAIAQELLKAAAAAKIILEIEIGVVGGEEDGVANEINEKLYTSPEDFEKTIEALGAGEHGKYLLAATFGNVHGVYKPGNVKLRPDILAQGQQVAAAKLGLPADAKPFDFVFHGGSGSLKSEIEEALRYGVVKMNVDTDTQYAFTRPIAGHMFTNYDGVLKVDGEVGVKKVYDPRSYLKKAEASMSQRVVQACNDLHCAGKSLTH
# GDH-TPI counter-1: GDH-TPI coupled enzyme inhibition counter-screen; GDH-TPI coupled enzyme counterscreen, NADH absorbance; inhibition, % at 4.8 µM; hit rate 1.2% among 360,000; AID 588335; in the data active means inhibition above about 30%;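 further: 0% = DMSO wells and 100% = wells lacking the enzyme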
# Mtb BioA inh: inhibitors of Mycobacterium tuberculosis BioA enzyme. purified M. tuberculosis BioA enzyme, plate reader. inhibition, % at 9.99 µM. hit rate 0.096% among 360,000; in the data active means inhibition above about 40%
# Mtb FBA inh conf: Mtb FBA inhibition, confirmed; shares compounds with FBA Mtb inh; purified M. tuberculosis FBA, fluorescence read-out; inhibition, % at 1 µM; hit rate 78% among 5,600;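 further: 0% = vehicle wells and 100% = reference inhibitor wells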
# GDH-TPI counter-2: counter-screen for M. tuberculosis FBA inhibitors: GDH-TPI coupled enzyme inhibition; shares compounds with FBA Mtb inh; GDH-TPI coupled enzyme counterscreen, fluorescence; inhibition, % at 1 µM; hit rate 81% among 5,600; in the data active means inhibition above about 10%
# GDH-TPI DR: GDH-TPI dose response counter-screen for Mtb FBA. shares compounds with FBA Mtb inh. GDH-TPI coupled enzyme assay, fluorescence, artifact counterscreen. IC50, µM. hit rate 79% among 170. AID 652145; call rule not given here
# * hit, by the source's call; nt = no result given; + = active, no number; ! = not confirmed by another sample. Unless noted, no stated cut-off is given here; in the data, active means inhibition above about 27%; inactive means the rest.
SMILES,FadD28 FP inh,Mtb hypoxia inh,FBA Mtb inh,GDH-TPI counter-1,Mtb BioA inh,Mtb FBA inh conf,GDH-TPI counter-2,others
Cc1cccn2c(=O)c3cc(C(=O)N4COCC4(C)C)sc3nc12,-2.9,19.6,44.1*,-7.7,nt,191.5*,148.8*,
COc1ccc(-c2c3c(=O)n(C)c(=O)n(C)c3cn2-c2ccc(O)cc2)cc1,1.5,15.9,45.4*,4.6,2.9,+,188.5*,
N#Cc1nc(Cc2ccccc2)oc1NCc1ccccc1,0.0,5.4,-8.1,1.2,1.8,nt,nt,
c1ccc(-c2ccc(-c3n(-c4ccccn4)c4ccccc4[n+]3-c3ccccn3)cc2)cc1,-4.3,-5.3,45.8*,2.2,nt,189.1*,171.6*,
Cc1ccc(C)n1C(CC(=O)O)c1ccc(C#N)cc1 (stereo not given),11.5*,0.0,-0.9,0.6,nt,nt,nt,
Cc1cccc(C(=O)N/N=C2\CS(=O)(=O)N(C)c3ccsc32)c1,-0.9,nt,6.2,21.5,1.6,nt,nt,
CCOc1cc(C=NNC(=O)Nc2ccccc2)ccc1O,nt,13.2,nt,nt,nt,nt,nt,
CN(C)C=Cc1onc(-c2ccccc2Cl)c1C#N,nt,8.7,nt,nt,nt,nt,nt,
O=c1c2ccccc2c(/C=N/n2cnnc2)c(O)n1-c1ccccc1F,3.2,-5.0,33.1*,15.9,-1.0,2.8,2.3,
C[C@@H](NC(=O)C[C@H]1CC[C@H](NC(=O)Cc2ccccn2)[C@@H](CO)O1)c1ccccc1,nt,nt,nt,nt,-0.2,nt,nt,
C=CCSc1nnc(-c2sc(-c3ccccc3)nc2C)n1C,0.5,16.8,63.6*,12.8,nt,2.3,-3.5,
CCC(C)Sc1cccc(-c2nc3ccc(C)cn3c2NCc2ccccc2)c1 (stereo not given),-0.3,nt,38.8*,15.0,-1.1,0.6,0.7,
COc1cccc(C(C)=NNc2ccc(S(=O)(=O)N3CCCCC3)cn2)c1,nt,2.0,nt,nt,nt,nt,nt,
N=c1c(C(=O)NCCN2CCOCC2)cc2c(=O)n3ccccc3nc2n1Cc1ccc(F)cc1,-4.1,9.8,40.3*,0.0,3.5,102.8*,80.7*,
CCN1CCN(Cc2ccc(NC(=O)c3ccc(C)c(NC(=O)c4cccc5[nH]ccc45)c3)cc2C(F)(F)F)CC1,-3.3,-5.6,30.5*!,-9.9,-1.2,+,+,
CCN(CC)S(=O)(=O)c1ccc(NN=C(C)c2cccnc2)nc1,nt,-5.0,nt,nt,nt,nt,nt,
O=C(O)c1ccc2c(=O)n3c(nc2c1)/C(=C/c1ccc(C(F)(F)F)cc1)CC3,nt,-9.5,27.8*,27.6,1.8,45.7*,33.5*,
Cc1ccc(NC(=O)C(C)SCc2nc3sc4c(c3c(=O)[nH]2)CCCC4)nc1 (stereo not given),0.5,1.3,9.8,6.0,-1.2,nt,nt,
O=C(CSc1nnc(SCc2ccccc2)s1)NN=Cc1c(Cl)cccc1Cl,nt,-3.7,nt,nt,nt,nt,nt,
C[C@@H]1CN([C@H](C)CO)C(=O)c2cc(C#CC(C)(C)O)cnc2O[C@H]1CN(C)C(=O)C1CCCCC1,nt,nt,nt,nt,1.7,nt,nt,
COc1ccc2c(c1)cc(C(=O)N[C@@H](Cc1ccccc1)C(=O)N[C@@H](C)C(=O)O)n2C,0.3,-10.6,59.0*,14.7,-0.4,31.4*,9.0,GDH-TPI DR=2.45*
COc1ccc(C(CNC(=O)COc2ccccc2C#N)N2CCOCC2)cc1 (stereo not given),0.0,nt,5.8,-2.2,-0.9,nt,nt,
Cc1ccc(S(=O)(=O)N(C)C[C@H]2Oc3cc(C#CC4CCCC4)ccc3S(=O)(=O)N([C@@H](C)CO)C[C@H]2C)cc1,nt,nt,nt,nt,-0.8,nt,nt,
COc1ccccc1C1=NN(C2=NN=C(N)Cc3ncnn32)C(O)(C(F)(F)F)C1 (stereo not given),-1.3,3.8,35.0*,3.9,nt,9.2,1.0,
COc1ccc(S(=O)(=O)N(C)C[C@H]2Oc3c(NS(=O)(=O)c4cn(C)cn4)cccc3C(=O)N([C@@H](C)CO)C[C@@H]2C)cc1,nt,nt,nt,nt,-0.4,nt,nt,
SMILES,FadD28 FP inh,Mtb hypoxia inh,FBA Mtb inh,GDH-TPI counter-1,Mtb BioA inh,Mtb FBA inh conf,GDH-TPI counter-2,others
O=C(C[C@H]1C=C[C@H](NS(=O)(=O)c2ccc(F)cc2)[C@H](CO)O1)NC1CCCCC1,nt,nt,nt,nt,-2.0,nt,nt,
Cc1noc(C)c1S(=O)(=O)Nc1ccc2c(c1)CC(=O)N([C@H](C)CO)C[C@@H](C)[C@@H](CN(C)Cc1ccc3c(c1)OCO3)O2,nt,nt,nt,nt,-3.5,nt,nt,
O=C(c1cccc(F)c1)N1CCCCN2[C@@H](CO)[C@@H](c3ccc(C#CC4(O)CCCC4)cc3)[C@@H]2C1,nt,nt,nt,nt,3.6,nt,nt,
CC(C)n1cnc2c(Nc3cccc(F)c3)nc(NCCO)nc21,-0.4,2.3,32.0*,13.5,2.9,109.3*,91.1*,
Cc1ccc(C2Oc3ccccc3C3=C2C(c2cccs2)n2ncnc2N3)cc1 (stereo not given),0.3,5.3,2.9,6.3,-0.3,nt,nt,
CNc1cccc(-c2cc(OC)c(OC)c(OC)c2)n1,-1.4,nt,17.1,16.4,-0.1,nt,nt,
CCS(=O)(=O)NCC[C@@H]1CC[C@@H](NS(=O)(=O)c2ccccc2C)[C@@H](CO)O1,nt,nt,nt,nt,-3.2,nt,nt,
CCOc1ccc2oc(C(=O)OCC(=O)N3CC(C)OC(C)C3)c(C)c2c1 (stereo not given),-1.5,-2.6,45.8*,4.9,0.2,+,+,
CCc1ccc2c(CN3CCN(S(=O)(=O)c4ccc5c(c4)OCCO5)CC3)cc(=O)oc2c1,-5.2,14.3,-0.4,9.9,-0.3,nt,nt,
CCCc1cc(=O)oc2c3c(cc(OCC(=O)N[C@@H](C)C(=O)O)c12)OC(C)(C)CC3,-1.9,17.0,+,14.0,-0.9,nt,nt,
Cc1cc(C(F)(F)F)c2c(N)c(C(=O)NC3CC3)sc2n1,0.6,-1.5,4.1,14.4,-3.9,nt,nt,
COc1ccc(NC(=O)c2cccc(N3C(=O)c4cccc([N+](=O)[O-])c4C3=O)c2)cc1,-0.7,5.8,-3.0,8.9,4.1,nt,nt,
COc1ccc(-c2ccc3c(c2)CN(C(=O)CCc2ccccc2)Cc2cnnn2-3)cc1,-7.9,nt,63.3*,nt,-6.0,+,173.0*,
COc1cc2c(cc1OC)-c1nnc(-c3ccco3)n1C1(CCCC1)C2,-2.7,7.7,47.1*,-5.4,nt,108.1*,83.7*,
Cc1cc2n(n1)C(c1ccc(N(C)C)cc1)Nc1ccccc1-2 (stereo not given),-4.6,1.2,32.6*,28.9,1.2,97.9*,81.7*,
Cc1ccc2c(n1)sc1c(-c3ccccc3)c(C#N)c(N)nc12,-3.2,3.1,69.2*,19.6,1.3,163.2*,168.1*,
CC1N(C)c2cccc3cccc(c23)N1C,-4.7,21.6,103.1*,3.0,-2.0,195.8*,128.0*,
CCn1c(=NC(=O)CN2C(=O)CCC2=O)sc2c(OC)ccc(OC)c21,-1.4,10.8,2.1,21.1,-1.1,nt,nt,
COc1ccc(CN(C)C[C@@H]2OCCCC[C@@H](C)Oc3ccc(NS(C)(=O)=O)cc3C(=O)N([C@@H](C)CO)C[C@@H]2C)cc1,nt,nt,nt,nt,-1.8,nt,nt,
Cc1ccc2nc(-c3ccc(NC(=O)COC(=O)c4ccc(=O)[nH]c4)cc3)sc2c1,0.0,-7.2,38.7*,8.6,nt,39.3*,29.8*,
CCCn1c(CCC(=O)O)ccc1-c1cccs1,-2.1,12.6,35.1*,9.9,-1.2,98.0*,83.6*,

# Screens deposited in PubChem BioAssay by several laboratories.
